Compound activity from PubChem BioAssay.
Most compounds without a hit are left out; they make up all but 6.9% or so of the library.
Giardia killer = Giardia lamblia killing | Giardia lamblia trophozoite viability | activity change, % at 7.66 µM, hits read low | 340,000 tested, 0.15% active | AID 540267; in the data active means activity change below about -80%; inconclusive means between about -30% and that limit;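 further: parasites exposed to compound for two days anaerobically before the ATP read; on the % scale 0 is the no-effect control and ±100 the full control effect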
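ATP-content bioluminescence gauges trophozoite survival. Cells (100/well) receive compound and incubate anaerobically for 48 hrs at 37 deg C; detection reagent follows for 15-30 min at room temperature.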
Vif-APOBEC3F blk = inhibitors of Vif-A3F interaction | 390,000 tested, 0.2% active | HeLa A3F-eYFP + Vif (tagged APOBEC3F with the HIV-1 protein that degrades it), YFP fluorescence increase | Potency, µM (highest dose often 46.1 µM), inactives show at the top dose activity, negative = active; further: potency means the concentration at half of the fitted maximal effect; % of control where 0% means no effect; nearly all actives have a fitted effect of over 65% in size
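HeLa cells stably expressing A3F-eYFP plus Vif, plated and incubated overnight at 37 deg C, then exposed to compounds overnight at 37 deg C. Blocked degradation read as raised yellow fluorescence (Ex 488/Em 500-530).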
Vif-A3G inh = Vif-A3G binding inhibition. Q9HC16. AID 602310. HeLa A3G-eYFP + Vif (tagged APOBEC3G with the HIV-1 protein that degrades it), YFP fluorescence, overnight. 410,000 tested, 0.076% active. Potency, µM (series often up to 46.1 µM), inactives show at the highest dose activity, negative = active, usual class: inhibitors; further: potency means the concentration at half of the fitted maximal effect; on the % scale 0 is the no-effect control and ±100 the full control effect; nearly all actives have a fitted effect of over 60% in size
Target sequence (Q9HC16 whole entry, looked up): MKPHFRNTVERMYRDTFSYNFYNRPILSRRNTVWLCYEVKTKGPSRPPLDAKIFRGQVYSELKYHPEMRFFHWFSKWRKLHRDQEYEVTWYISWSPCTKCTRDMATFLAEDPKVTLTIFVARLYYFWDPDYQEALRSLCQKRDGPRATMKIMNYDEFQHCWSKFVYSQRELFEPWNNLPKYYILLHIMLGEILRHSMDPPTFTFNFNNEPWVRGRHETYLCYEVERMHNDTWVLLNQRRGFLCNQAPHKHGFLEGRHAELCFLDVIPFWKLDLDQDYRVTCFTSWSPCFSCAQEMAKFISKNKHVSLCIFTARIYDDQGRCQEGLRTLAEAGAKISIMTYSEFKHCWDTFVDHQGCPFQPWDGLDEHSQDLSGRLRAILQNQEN
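Read-out is eYFP fluorescence (Ex 488/Em 500-530) from Vif-expressing HeLa A3G-eYFP cells; more signal means A3G escaped Vif-mediated degradation. Cells plated overnight, compound pinned in, incubated overnight at 37 deg C.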
IL-1B inflam inh = inflammasome signaling inhibition, IL-1 beta readout. THP-1 LPS/ATP IL-1B secretion, AlphaLISA, 16 h; hits give low values. activity change, % at 57.5 µM. 360,000 tested, 4.7% active; in the data active means activity change below about -50%; inconclusive means mostly about -30% to -49%; further: on the % scale 0 is the no-effect control and ±100 the full control effect
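THP-1 cells pretreated 1 hr with compounds (up to 57.5 uM final), then stimulated with LPS (250 ng/mL final) plus ATP (1.25 mM final); secreted IL-1B measured by AlphaLISA after 16 hr, decreased signal indicating inhibition.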
SW480 rereplic = inducers of DNA re-replication in SW480 colon cancer cells. SW480 DNA re-replication, Hoechst DNA content imaging, 48 h. AID 624297. 340,000 tested, 1.8% active. Potency, µM (doses to about 46.1 µM), for the others: at the highest dose re-replication activation, hits mostly activators; further: potency means the concentration at half of the fitted maximal effect; % of control where 0% means no effect; nearly all actives have a fitted effect of over 55% in size
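Readout is total intensity of Hoechst-stained nuclei, excited at 405 nm and collected at 500-530 nm. Compound treatment lasted 48 hr at 37 C in 5% CO2 before staining.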
MCF10A rerep = induces DNA re-replication in MCF 10a normal breast cells; MCF 10A DNA re-replication, Hoechst nuclear intensity, 48 h; Potency, µM (series often up to 46.1 µM), inactives show top-dose activity, positive = re-replication, most hits filed as activators; 350,000 tested, 2.9% active; further: potency means the concentration at half of the fitted maximal effect; % of control where 0% means no effect; nearly all actives have a fitted effect of over 50% in size
The depositor's hits bear a star; [ ] = remark or other dose. Unless noted, the call rests on the fitted dose curve; in most records, active means well fitted curve in the direction sought with a large enough effect; inconclusive means small, poorly fitted or top-dose-only effect, or another doubt; inactive means no such curve, though single readings can be large; an effect the other way counts as inactive or inconclusive.

Results for O=S(=O)(Nc1nc2ccccc2nc1Cl)c1ccc2c(c1)OCCO2 ?
Giardia killer: -24; Vif-APOBEC3F blk: -7%; Vif-A3G inh: -24%; IL-1B inflam inh: 3; SW480 rereplic: 0%; MCF10A rerep: -1%

Results for CN(C)c1nc(C=C(C#N)C#N)c(Cl)n1-c1ccc(F)cc1 ?
Giardia killer: 1; Vif-APOBEC3F blk: -18%; Vif-A3G inh: inconclusive; IL-1B inflam inh: -97*; SW480 rereplic: 7.3µM*; MCF10A rerep: inconclusive

What do the screens show for `Cc1ccc(-n2ncc3c(=O)n(CC(=O)NCc4ccco4)cnc32)cc1`?
Giardia killer: 20; Vif-APOBEC3F blk: 5%; Vif-A3G inh: -18%; IL-1B inflam inh: 21; SW480 rereplic: inconclusive; MCF10A rerep: inconclusive

Results for COc1ccccc1N=C(C)C1=C(O)CC(c2ccccc2)CC1=O (configuration not stated) ?
Giardia killer: 16; Vif-APOBEC3F blk: -15%; Vif-A3G inh: inconclusive; IL-1B inflam inh: 32; SW480 rereplic: 2.1µM*; MCF10A rerep: inconclusive

How did Cc1cccc(Nc2nnc(SCC(O)=C(C#N)c3nc4ccccc4[nH]3)s2)c1 do in these assays?
Giardia killer: -6; Vif-APOBEC3F blk: inconclusive; Vif-A3G inh: inconclusive; IL-1B inflam inh: 16; SW480 rereplic: 25%; MCF10A rerep: 15µM*

How did CCc1cccc2c(N=O)c(O)[nH]c12 do in these assays?
Giardia killer: 6; Vif-APOBEC3F blk: -7%; Vif-A3G inh: -5%; IL-1B inflam inh: -64*; SW480 rereplic: -5%; MCF10A rerep: 3%

What do the screens show for `O=C(c1ccc2nc[nH]c2c1)N1CCc2ccccc2C1`?
Giardia killer: -12; Vif-APOBEC3F blk: 4%; Vif-A3G inh: -1%; IL-1B inflam inh: 12; SW480 rereplic: -1%; MCF10A rerep: 3%

How did COc1ccc(NC(=O)c2cc(-c3ccccc3OC)on2)cc1 do in these assays?
Giardia killer: 14; Vif-APOBEC3F blk: 1%; Vif-A3G inh: inconclusive; IL-1B inflam inh: 23; SW480 rereplic: 3.5µM*; MCF10A rerep: inconclusive

What do the screens show for `CCc1ccccc1NC(=O)CN1C(=O)c2ccccc2Sc2ncccc21`?
Vif-APOBEC3F blk: -2%; Vif-A3G inh: 0%

What do the screens show for `Cc1nnc(NC(=O)CCS(=O)(=O)Cc2ccccc2)s1`?
Giardia killer: -17; Vif-APOBEC3F blk: 0%; Vif-A3G inh: 3%; IL-1B inflam inh: -1; SW480 rereplic: inconclusive; MCF10A rerep: inconclusive

How did COc1ccccc1NC(=O)c1sc2nc3c(cc2c1N)CN(Cc1ccccc1)CC3 do in these assays?
Vif-APOBEC3F blk: inconclusive; Vif-A3G inh: -6%

Results for Cn1c2ccc(F)cc2c2nnc(SCC(=O)Nc3cccc(O)c3)nc21 ?
Giardia killer: 10; Vif-APOBEC3F blk: 6%; Vif-A3G inh: 0%; IL-1B inflam inh: -71*; SW480 rereplic: -2%; MCF10A rerep: 3%

What do the screens show for `Cc1sc2nc(SCC(=O)C(C)(C)C)n(Cc3ccco3)c(=O)c2c1C`?
Giardia killer: -3; Vif-APOBEC3F blk: -8%; Vif-A3G inh: inconclusive; IL-1B inflam inh: 20; SW480 rereplic: 5.8µM*; MCF10A rerep: 5.8µM*

What do the screens show for `O=[N+]([O-])c1ccc(NC(=S)NCCc2ccc(F)cc2)cc1`?
Giardia killer: 3; Vif-APOBEC3F blk: -28%; Vif-A3G inh: -11%; IL-1B inflam inh: -23; SW480 rereplic: inconclusive; MCF10A rerep: 10µM*

How did COc1cc(N2CCCC2)c(OC)cc1/C=C(/C#N)c1ccc(F)cc1 do in these assays?
Giardia killer: 0; Vif-APOBEC3F blk: 10µM*; Vif-A3G inh: 10µM*; IL-1B inflam inh: -19; SW480 rereplic: 20%; MCF10A rerep: inconclusive

Results for CC1(C)CC(=O)C2=C(C1)N(c1ccccc1)C(N)=C(C#N)C2c1ccccc1 (configuration not stated) ?
Giardia killer: -9; Vif-APOBEC3F blk: -1%; Vif-A3G inh: -4%; IL-1B inflam inh: -50*; SW480 rereplic: -2%; MCF10A rerep: 7%

Results for Cc1cc(C)c2sc(N(CCCN(C)C)C(=O)COc3ccc(Cl)cc3)nc2c1 ?
Giardia killer: -4; Vif-APOBEC3F blk: 8%; Vif-A3G inh: 6%; IL-1B inflam inh: -102*; SW480 rereplic: inconclusive; MCF10A rerep: inconclusive

Results for O=C(NCCc1cccc(F)c1)C1CCN(S(=O)(=O)c2ccc(F)cc2)CC1 ?
Giardia killer: -8; Vif-APOBEC3F blk: 14%; Vif-A3G inh: -4%; IL-1B inflam inh: 5; SW480 rereplic: -2%; MCF10A rerep: 0%

Results for COc1ccc2c(c1)c(=O)c(S(=O)(=O)c1ccccc1)cn2CC(=O)Nc1ccc(C)c(Cl)c1 ?
Vif-APOBEC3F blk: -9%; Vif-A3G inh: -3%

Results for COc1ccc(C(OCC(O)CN(C)C2CCCCC2)c2ccc(OC)cc2)cc1 (configuration not stated) ?
Giardia killer: -22; Vif-APOBEC3F blk: inconclusive; Vif-A3G inh: 2%; IL-1B inflam inh: -71*; SW480 rereplic: 15%; MCF10A rerep: 9%

What do the screens show for `O=C(O)CNC(=O)c1ccccc1I`?
SW480 rereplic: -13%; MCF10A rerep: -2%

How did CCN(CC)S(=O)(=O)c1ccc(OC)c(NC(=O)c2cc3c(=O)n4ccccc4nc3s2)c1 do in these assays?
Giardia killer: 38; Vif-APOBEC3F blk: -4%; Vif-A3G inh: 2%; IL-1B inflam inh: -6; SW480 rereplic: 6%; MCF10A rerep: 16µM*

Results for O=C(Nc1nc(-c2ccccn2)cs1)C1CC1 ?
Giardia killer: 8; Vif-APOBEC3F blk: inconclusive; Vif-A3G inh: -4%; IL-1B inflam inh: -1; SW480 rereplic: inconclusive; MCF10A rerep: 7%

Results for Cc1ccc2c(c1)N(C(=O)CCC(=O)NCc1cccc(F)c1)CC(C)O2 (configuration not stated) ?
Vif-APOBEC3F blk: 4%; Vif-A3G inh: -2%

Results for COc1ccc(C(=O)/C=C2/c3ccccc3CC(C)(C)N2C)cc1 ?
Giardia killer: 1; Vif-APOBEC3F blk: -8%; Vif-A3G inh: inconclusive; IL-1B inflam inh: 7; SW480 rereplic: inconclusive; MCF10A rerep: inconclusive

Results for Cn1cccc1C(=O)c1ccc(Cl)cc1Cl ?
Giardia killer: -6; Vif-APOBEC3F blk: -5%; Vif-A3G inh: 8%; IL-1B inflam inh: -7; SW480 rereplic: -5%; MCF10A rerep: -3%

Results for CC(OC(=O)c1ccccc1OCCOc1ccccc1)C(=O)Nc1ccc(Br)cc1 (configuration not stated) ?
Vif-A3G inh: -3%
